Source: PubChem BioAssay (Tox21)
Results filed as inconclusive are left out. Activity calls are given as the source filed them. Calls follow the shape of the dose curve; as a rule, active = well fitted inhibition curve with a large enough effect in the repeat runs; inconclusive = weak or mixed curves; inactive = no such curve, though single readings can be large or run the other way.
% is scaled to controls: 0 for no effect and ±100 for the full control effect; potency is read from the fitted curve at half-maximal effect.

The compounds below were run against Cytochrome P450 2C9 (Homo sapiens) (UniProt P11712) (assay: Cytochrome P450 Family 2 Subfamily C Member 9 (CYP2C9) small molecule antagonists: luciferase reporter qHTS assay (AID 1671198; also: nearly all actives have a fitted effect of over 50% in size)). Details: P450-Glo CYP2C9 enzyme assay, luciferin luminescence; series mostly up to 115 µM; activity change, negative = inhibition: at the top concentration.
Cytochrome P450 2C9 (Homo sapiens), sequence (P11712 whole entry, looked up): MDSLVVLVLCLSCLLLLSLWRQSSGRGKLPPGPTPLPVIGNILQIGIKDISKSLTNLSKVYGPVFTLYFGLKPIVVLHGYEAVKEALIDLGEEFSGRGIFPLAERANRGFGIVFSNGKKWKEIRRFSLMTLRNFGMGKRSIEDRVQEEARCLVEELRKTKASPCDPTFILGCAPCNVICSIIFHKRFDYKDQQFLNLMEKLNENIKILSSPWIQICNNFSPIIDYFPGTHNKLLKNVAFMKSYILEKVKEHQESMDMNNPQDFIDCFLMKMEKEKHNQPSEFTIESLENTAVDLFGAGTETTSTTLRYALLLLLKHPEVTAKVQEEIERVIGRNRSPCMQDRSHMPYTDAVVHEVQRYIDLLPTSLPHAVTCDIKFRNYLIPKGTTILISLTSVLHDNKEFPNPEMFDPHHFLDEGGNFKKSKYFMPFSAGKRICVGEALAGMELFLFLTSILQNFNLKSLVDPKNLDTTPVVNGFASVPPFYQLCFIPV
Description: U.S. Tox21 Program National Center for Advancing Translational Sciences [NCATS] U.S. Environmental Protection Agency [EPA] National Institutes of Environmental Health Sciences [NIEHS] National Toxicology Program [NTP] U.S. Food and Drug Administration [FDA] Tox21 Assay Overview: Cytochrome P450 (CYP) enzymes are membrane-bound hemeproteins that play a key role in metabolism of drugs and xenobiotics. Evaluation of the effect of chemicals on CYP isozymes is useful to minimize the adverse drug reactions and toxicities in drug development process. Tox21 chemicals were tested for their effect on CYP enzyme activities by using P450-Glo (TM) screening systems (Promega Corporation, Madison, WI). These systems provide a luminescent method containing proluciferin substrates and are converted to luciferin products by CYP isozymes. The luciferin products formed are detected with a luciferin detection reagent, and the amount of light produced is proportional to CYP activity. P450-Glo (TM) CYP2C9 screening system (Catalog. No. V9790) was used to detect the compounds that interfere in CYP2C9 activity.
Tox21 Assay Protocol Summary: Two ul of enzyme-substrate mix was dispensed into medium binding white/solid 1536-well plates (Greiner Bio-One North America Inc., Monroe, NC) using a BioRaptr Flying Reagent Dispenser (FRD, Beckman Coulter, Brea, CA). […] The assay plates were incubated at room temperature for 10 min. Then 2 ul of NADPH regeneration solution was added to each well of the assay plates using an FRD and incubated at 37C for 1 h. The reaction was stopped by adding 4 ul of detection reagent using an FRD and after 20 min incubation at room temperature the luminescence signal was measured using a ViewLux plate reader (Perkin Elmer, Shelton, CT). Data were expressed as relative luminescence units.
With `N=C(N)S(=O)O` the “activity change, negative = inhibition” value was 3.6% (inactive).
With `CC(=O)O[C@@H]1CC2C3CCc4cc(OC(=O)c5ccccc5)ccc4C3CCC2(C)[C@H]1OC(C)=O` (stereo not given in full) the Potency was 11 µM (active).
For `CCCCCCCCCCCCCCBr`, the “activity change, negative = inhibition” value was 6.65% (inactive).
In the case of `CC(=O)OCC(=O)[C@@]1(O)CC[C@H]2[C@@H]3CCC4=CC(=O)C=C[C@]4(C)[C@H]3[C@@H](O)C[C@@]21C`, the “activity change, negative = inhibition” value is reported as -19.4% [at 53 µM] (inactive).
`O=C1Nc2ccccc2C1=O` was tested, and the “activity change, negative = inhibition” value was 16% (inactive).
For `Cc1nnc(C(=O)NC(C)(C)c2nc(C(=O)NCc3ccc(F)cc3)c(O)c(=O)n2C)o1`, the “activity change, negative = inhibition” value was 3.85% [at 53 µM] (inactive).
For `CCCCCC(CC)OC(=O)CCCOc1ccc(Cl)cc1Cl` (stereo not given), the Potency was 28.2 µM (active).
In the case of `CCO[Si](CC(C)C)(OCC)OCC`, the Potency is reported as 39.9 µM (active).
`Cc1cc(=O)oc2cc(O[C@@H]3SC[C@@H](O)[C@H](O)[C@H]3O)ccc12` was tested, and the “activity change, negative = inhibition” value was -10.6% [at 53 µM] (inactive).
In the case of `O=CN1CCCCC1`, the “activity change, negative = inhibition” value is reported as -4.76% (inactive).
`CCCCS` was tested, and the “activity change, negative = inhibition” value was 1.27% (inactive).
For `CCOC(=O)COc1ccc2c(C)c(CCN(CC)CC)c(=O)oc2c1Cl`, the “activity change, negative = inhibition” value was 11.3% [at 53 µM] (inactive).
`COc1ccc(Cl)cc1C` was tested, and the Potency was 84.7 µM (active).
`CC(C)(C)c1ccc(C(=O)CCCCl)cc1` was tested, and the “activity change, negative = inhibition” value was -8.61% [at 53 µM] (inactive).
With `CCCCN=C(N)N=C(N)N` the “activity change, negative = inhibition” value was -9.05% [at 53 µM] (inactive).
`COC(=O)N/N=C/c1c[n+]([O-])c2ccccc2[n+]1[O-]` was tested, and the “activity change, negative = inhibition” value was 11.8% [at 53 µM] (inactive).
For `CCCCC(CC)COC(=O)CC#N` (stereo not given), the Potency was 31.7 µM (active).
With `CC(C)(C)C(=O)NCCCC(=O)O` the “activity change, negative = inhibition” value was 10.7% [at 53 µM] (inactive).
For `CCCC[O][Al]([O]CCCC)[O]CCCC`, the “activity change, negative = inhibition” value was -4.62% (inactive).
`C/C(Cl)=C/CCl` was tested, and the “activity change, negative = inhibition” value was -15.8% (inactive).
`CCCCCCCCCCCCCC(=O)OCC` was tested, and the “activity change, negative = inhibition” value was -2.64% (inactive).
`CN(C)CCCN(C)C` was tested, and the activity change, negative = inhibition was -13.3% [at 10.5 µM] (inactive).
`CCCOc1ccc(C(=O)OCCN(CC)CC)cc1N` was tested, and the “activity change, negative = inhibition” value was -0.376% [at 53 µM] (inactive).
In the case of `CC(=O)c1c(C)cc(C(C)(C)C)cc1C`, the “activity change, negative = inhibition” value is reported as -11.9% (inactive).
`N#Cc1cc(NC(=O)C(=O)O)c(Cl)c(NC(=O)C(=O)O)c1` was tested, and the “activity change, negative = inhibition” value was -5.51% [at 53 µM] (inactive).
With `CC(C)(C)NCC(O)COc1cccc2c1CCC(=O)N2` (stereo not given) the “activity change, negative = inhibition” value was 7.18% [at 53 µM] (inactive).
For `CC/C=C\CCCCCCCCCCOC(C)=O`, the “activity change, negative = inhibition” value was -1.31% (inactive).
`Cc1cc2c(cc1CC(=O)c1sccc1S(=O)(=O)Nc1onc(C)c1Cl)OCO2` was tested, and the Potency was 8.71 µM (active).
`CCc1ncc(C)[nH]1` was tested, and the “activity change, negative = inhibition” value was -17.4% (inactive).
With `CCOC(=O)CC` the “activity change, negative = inhibition” value was 4.59% (inactive).
For `C[Si](C)(C)O[Si](O)(O)O`, the “activity change, negative = inhibition” value was 5.84% (inactive).
For `CCC(C)SSC(C)CC` (stereo not given), the “activity change, negative = inhibition” value was -0.755% (inactive).
With `COC(=O)C(c1ccccc1Cl)N1CCc2sccc2C1` (stereo not given) the Potency was 17.4 µM (active).
With `Cc1ccccc1OCC(=O)O` the Potency was 79.6 µM (active).
`CCOC(=O)CC(C(C)=O)C(C)=O` was tested, and the “activity change, negative = inhibition” value was -8.34% (inactive).
For `CC[N+](C)(CC)CC`, the “activity change, negative = inhibition” value was -7.51% (inactive).
In the case of `O=S(=O)(O)c1ccc(Cl)cc1`, the “activity change, negative = inhibition” value is reported as -15.3% (inactive).
With `N=C(N)N1CCc2ccccc2C1` the activity change, negative = inhibition was 6.48% [at 10.5 µM] (inactive).
With `O=C(O)/C=C(\CC(=O)O)C(=O)O` the “activity change, negative = inhibition” value was -1.25% [at 53 µM] (inactive).
In the case of `COC(=O)c1ccc(NC(C)=O)cc1OC`, the “activity change, negative = inhibition” value is reported as 1.23% [at 53 µM] (inactive).
